DAX1 inh-1 – DAX1 (NR0B1) inhibition, primary screen. 1.1% of 370,000 active. inhibition, % at 6.8 µM. HEK293T StAR-luciferase reporter, SF-1/DAX-1 repression relief. AID 652010;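 active means inhibition above the mean over all tested compounds plus 3 SD, cut at about 3.6% in these data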;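 further: 0% = DAX-1 cells with DMSO and 100% = cells lacking DAX-1 with DMSO; higher inhibition means more luminescence from relief of DAX-1 repression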
hgDAF12 agonist – activates the H. glycines DAF-12 receptor ligand-binding domain; HEK293 GAL4-hgDAF12 UAS-luciferase reporter, agonist luminescence; normalized to butyrate control; activation, % at 6.8 µM; 1.8% of 370,000 active;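 active means activation above a cutoff set at the mean of all screened compounds plus 3 SD, cut at about 10% in these data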;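 further: 0% = DMSO wells and 100% = sodium butyrate wells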
DAX1 inh-2 – NR0B1 (DAX1) inhibition | HEK293 Gal4-DAX1 luciferase reporter, luminescence | inhibition, % at 6.75 µM | 0.99% of 340,000 active;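 active means inhibition above the mean over all tested compounds plus 3 SD, cut at about 4.2% in these data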;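 further: 0% = DAX1-transfected cells with DMSO and 100% = empty-vector control cells with DMSO; inhibition shows as a rise in luminescence from relieved DAX1 repression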
Target sequence (P51843 207-470 limits assumed): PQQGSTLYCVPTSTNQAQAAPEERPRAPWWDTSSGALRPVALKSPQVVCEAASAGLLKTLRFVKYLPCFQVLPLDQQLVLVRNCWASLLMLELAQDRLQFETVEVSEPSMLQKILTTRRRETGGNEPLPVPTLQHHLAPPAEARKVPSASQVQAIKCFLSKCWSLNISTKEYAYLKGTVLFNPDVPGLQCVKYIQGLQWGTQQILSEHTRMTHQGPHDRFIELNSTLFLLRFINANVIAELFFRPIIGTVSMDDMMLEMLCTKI
ssDAF12 agonist – S. stercoralis DAF-12 activation, primary screen | 1% of 370,000 active | HEK293 ssDAF-12/GRIP1 lit1-tk-luc reporter, luminescence; % of 3 µM dafachronic acid response | activation, % at 6.8 µM;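 active means activation above the mean over all tested compounds plus 3 SD, cut at about 0.9% in these data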;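 further: 0% = DMSO-only wells and 100% = 3 µM delta7-dafachronic acid wells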
hcDAF12 agonist – activators of H. contortus DAF-12 nuclear receptor; AID 652067; 1.4% of 370,000 active; activation, % at 6.8 µM; HEK293 hcDAF-12 lit1-tk-luc reporter, luminescence; 0% DMSO, 100% Δ7-dafachronic acid;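 active means activation above the mean of all tested compounds plus 3 SD, cut at about 5.5% in these data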;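 further: 100% = response to 3 µM Δ7-dafachronic acid high control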
* = called active by the depositor; / = no result given. Most compounds without a hit are left out; they make up all but 4.1% or so of the library.

SMILES | DAX1 inh-1 | hgDAF12 agonist | DAX1 inh-2 | ssDAF12 agonist | hcDAF12 agonist
Cc1ccc(NC(=O)C2C3CCCCC32)cc1[N+](=O)[O-] (configuration not stated) | 0 | 6 | 3 | -1 | 3
CNC(=O)CSc1nc2c([nH]c3ccccc32)c(=O)n1CCOC | 0 | 2 | -1 | 1 | 5.6*
CCOC(=O)C1(Cc2cccc(OC)c2)CCCN(C(=O)CCc2cccnc2)C1 (configuration not stated) | 0 | 12* | 4 | -1 | 0
CCn1c(SCC(=O)N2CCCCCC2)nc2c([nH]c3ccccc32)c1=O | 1 | 1 | 0 | 0 | 5
Cc1onc(-c2ccccc2)c1CNC(=O)C1COc2ccccc2O1 (configuration not stated) | 0 | 1 | 4.6* | -2 | 0
COc1ccc(N/C(C)=C/C(=S)Nc2ccccc2)cc1 | 1 | 19* | -1 | 0 | 10*
CN(C)[C@@H]1CCN(c2cccc3c2S(=O)(=O)N(C2CC2)CCCO3)C1 | -1 | 2 | / | -1 | 1
COC(=O)c1c(-c2ccc(OC)cc2)sc2ccc(OC)cc12 | 1 | 7 | 3 | 1.6* | 4
CCCC(=O)Nc1cnc(NC(=O)c2cccc(F)c2)cc1C | 3 | 13* | -1 | 1 | 4
O=C(CSc1nc2c([nH]c3ccccc32)c(=O)n1-c1ccccc1)N1CCOCC1 | 0 | 3 | 0 | -1 | 6.0*
C/C(=N\NC(=O)c1ccc(Cl)cc1)c1ccc(N2CCOCC2)cc1 | 0 | 7 | 0 | -1 | 1
CCCn1c(SCC(=O)Nc2cccnc2Cl)n[nH]c1=O | -1 | 1 | 0 | -2 | 0
COc1ccc2oc(C(=O)OCC(=O)N3CCCCC3)c(C)c2c1 | 2 | 3 | 4.9* | 1 | 0
CCOc1ccc(Cn2nnc(C(=O)NCCc3ccc(Cl)cc3)c2N)cc1 | -1 | 0 | 2 | -1 | -2
Cc1cccc(C2=NN(c3ccccc3)[C@@H](C(=O)N3CCOC3=O)[C@@H]2C)c1 | 3.7* | 2 | 0 | -1 | 2
Cc1cccc([C@H]2[C@@H]3C=CCC[C@@H]3C(=O)N2Cc2ccccc2)c1 | 3.8* | 1 | -1 | -2 | 0
COc1ccc2c(c1)[C@@]1(NCCc3c1[nH]c1ccc(OC)cc31)C(=O)N2C | 2 | -2 | / | 0 | 2
O=C(Nc1ccc2c(c1)OCO2)O[C@@H]1CC[C@@]23CCCN2C(=O)CCC[C@H]3C1 | / | 5 | / | 0 | 1
COC(=O)[C@]12C[C@H](CC(=O)NCC34CC5CC(CC(C5)C3)C4)C(=O)N(Cc3ccco3)C1=C[C@H](COCc1ccccc1)O[C@@H]2C | 0 | 0 | / | -1 | -3
CC1=C(C(=O)O)N2C(=O)C(NC(=O)c3ccc(F)cc3)C2SC1 (configuration not stated) | 2 | -2 | 0 | -1 | 1
CC(=O)NC(=S)Nc1ccccc1F | 0 | -1 | 6.3* | -1 | -1
COc1ccc(C2C(C(=O)N3CCOCC3)CCC(=O)N2c2ccc(OC)cc2)cc1 (configuration not stated) | 0 | 2 | 0 | 0 | 0
CCCOCC(O)CC(Cc1ccccc1)C(=O)NN (configuration not stated) | 0 | 0 | -1 | -1 | 0
O=C(O)c1ccc(C=Nn2c(-c3ccc(F)cc3)n[nH]c2=S)cc1 | -1 | 5 | / | -2 | -2
Cn1c(=O)c(C(=O)NCCc2ccccc2)c(O)c2ccccc21 | -1 | 1 | -1 | 1.7* | 6.3*
SMILES | DAX1 inh-1 | hgDAF12 agonist | DAX1 inh-2 | ssDAF12 agonist | hcDAF12 agonist
CCCSc1nsc(NC(=O)c2cccnc2OCC)n1 | 0 | 5 | 5.8* | 0 | 1
C/C=C(/CCC1NCCc2c1[nH]c1ccccc21)[Si](C)(C)C (configuration not stated) | 0 | 3 | 0 | 1.3* | 4
O=C(CSc1nc(N2CCOCC2)nc(N2CCOCC2)n1)Nc1ccccc1F | -1 | 0 | 2 | 0 | 4
O=C1CCc2cccc(O)c2N1 | -1 | 0 | 4.9* | -1 | 0
Nc1nc(CN2CCCCCC2)nc(Nc2ccccc2)n1 | -1 | 0 | 0 | 0 | -1
CC(C)(C)OC(=O)N/N=C\c1ccc(OC(=O)c2ccco2)cc1 | 2 | 11* | 0 | 0 | 6.2*
COc1ccc2oc(C(=O)N3CCCc4ccccc43)c(C)c2c1 | 4.3* | 7 | 1 | 0 | 4
CCc1ccc(N2CC34C=CC(O3)C(C(=O)OC(C)C)C4C2=O)cc1 (configuration not stated) | 0 | 0 | 1 | -1 | -1
Cc1ccc(NC(=O)CCC(=O)NNC(=O)c2ccccc2Cl)c(C)c1 | 1 | 3 | 0 | -2 | -1
CCCN(CCC)CCCNC(=O)c1cc2c(=O)n(CC)c3ccccc3c2s1 | 2 | 0 | 7.3* | -1 | 1

From PubChem
